# Inconclusive results are not listed. Active and inactive are the calls of the source. Calls follow the shape of the dose curve; as a rule, active = well fitted cell-killing curve with a large enough effect; inconclusive = small, poorly fitted or top-dose-only effect, or effect the other way; inactive = no such curve, though single readings can be large or run the other way.
# Assay: Quantitative High-Throughput drug screen in 47 multiple myeloma cell lines against the NCATS MIPE library collection: OCIMY5_PLB cell viability assay (AID 1918988); also: nearly all actives have a fitted effect of over 65% in size
# Conditions: OCI-MY5 myeloma viability, ATP luminescence, 48 h; series mostly up to 45.8 µM
# Excerpt: PI: Beverly A. Mock Ph.D.
# Laboratory of Cancer Biology and Genetics,
# Center for Cancer Research, National Cancer Institute,
# National Institute of Health, Bethesda, Maryland
# Drug resistance and disease progression are common in multiple myeloma (MM) patients, underscoring the need for new therapeutic combinations. […] We hypothesized that effective combinations would reduce MYC expression and enhance p16 activity. […] These preclinical data identify potentially useful drug combinations for evaluation in drug-resistant MM and reveal potential mechanisms of combined drug sensitivity.
# Described herein is the primary MIPE qHTS used to cherrypick compounds. Validated compounds were then further tested for potential synergistic activiy.
# [1] Peat TJ, Gaikwad SM, Dubois W, Gyabaah-Kessie N, Zhang S, Gorjifard S, Phyo Z, Andres M, Hughitt VK, Simpson RM, Miller MA, Girvin AT, Taylor A, Williams D, D'Antonio N, Zhang Y, Rajagopalan A, Flietner E, Wilson K, Zhang X, Shinn P, Klumpp-Thomas C, McKnight C, Itkin Z, Chen L, Kazandijian D, Zhang J, Michalowski AM, Simmons JK, Keats J, Thomas CJ, Mock BA. Drug combinations identified by high-throughput screening promote cell cycle transition and upregulate Smad pathways in myeloma. Cancer Lett. 2023 Aug 1;568:216284. doi: 10.1016/j.canlet.2023.216284. Epub 2023 Jun 24. PMID: 37356470; PMCID: PMC10408729.
# SEQUENCE No. (e.g., 1, 2, 3, etc.); […] (e.g., Cells, Incubation, Reagent, etc.); VALUE and DESCRIPTION.
# 1; Cells; 5 uL; white, solid bottom 1536-well Greiner assay plate.
# 2; Compounds; 23 nL; Kalypsis pin tool (Wako USA) equipped with a 1536-well pin head to transfer to the assay plates.
# 3; Incubation; 48 hours; 37C incubation.
# 4; Reagent;5uL; CellTiter Glo (Promega).
# 5; Detector; 425V; Luminescence; Viewlux PerkinElmer.
# NOTES (numbers refer to Sequence numbers above)
# 1. The cell-based screening methods employed in this study were like those previously published. Briefly, the corresponding myeloma cell lines were screened in 1,536-well plates with 500 cells, 5-uL per well for inhibition of cell viability (assessed by measuring ATP levels with CellTiterGlo).
# 2. NCATS MIPE 4.0 library of approved and investigational drugs were added using the Kalypsis pin tool. Wells treated with DMSO only for 100% viability and media only for 0% viability were used as controls.
# 3. The assay plates were covered and incubated for 48 hours in a 37C, 5% CO2 incubator with controlled humidity.
# 4. After 48 hours, CellTilter-GloTM luminescent substrate mix (Promega) reagent was added to the assay plate and plates we incubated for 5 min at room temperature.
# 5. Signal was measured as median relative luminescence units on a ViewLux (PerkinElmer) multiplate reader.
# [1] Heske CM, Davis MI, Baumgart JT, Wilson K, Gormally MV, Chen L, Zhang X, Ceribelli M, Duveau DY, Guha R, Ferrer M, Arnaldez FI, Ji J, Tran HL, Zhang Y, Mendoza A, Helman LJ, Thomas CJ. Matrix Screen Identifies Synergistic Combination of PARP Inhibitors and Nicotinamide Phosphoribosyltransferase (NAMPT) Inhibitors in Ewing Sarcoma. Clin Cancer Res. 2017 Dec 1;23(23):7301-7311. doi: 10.1158/1078-0432.CCR-17-1121. Epub 2017 Sep 12. PMID: 28899971; PMCID: PMC6636827.
# Potency is read from the fitted curve at half-maximal effect.
row,SMILES,Potency
1,N[C@H]1CN(c2c(F)cc3c(=O)c(C(=O)O)cn(C4C[C@@H]4F)c3c2Cl)CC12CC2 (stereo not given in full),20900 nM (active)
2,COc1cc(N2CCC(C(N)=O)CC2)ccc1Nc1nc(N)c(Cl)c(Nc2ccccc2S(=O)(=O)C(C)C)n1,935 nM (active)
3,O=c1ccn([C@@H]2O[C@H](CO)[C@H](O)[C@@H]2F)c(=O)[nH]1,inactive
4,C=CC(=O)Nc1ccc2ncnc(Nc3ccc(OCc4cccc(F)c4)c(Cl)c3)c2c1,52.6 nM (active)
5,CN[C@H]1[C@@H](O)[C@@H]2O[C@@H]3O[C@H](C)CC(=O)[C@]3(O)O[C@@H]2[C@@H](NC)[C@H]1O,1180 nM (active)
6,C=C1CCC2[C@](C)(CO)C(O)CC[C@]2(C)C1CC=C1C(=O)OCC1O (stereo not given in full),42900 nM (active)
7,COc1cc(C)c(Sc2cnc(NC(=O)c3ccc(CNC(C)C(C)(C)C)cc3)s2)cc1C(=O)N1CCN(C(C)=O)CC1 (stereo not given),16600 nM (active)
8,O=C(O)c1ccc(Nc2ncc3c(n2)-c2ccc(Cl)cc2C(c2c(F)cccc2F)=NC3)cc1,332 nM (active)
9,CC(C)C[C@H](NC(=O)CNC(=O)c1cc(Cl)ccc1Cl)B1OC(=O)CC(CC(=O)O)(C(=O)O)O1 (stereo not given in full),26.4 nM (active)
10,CCS(=O)(=O)Nc1ccc2[nH]c(O)c(C(=Nc3ccc(CN4CCCCC4)cc3)c3ccccc3)c2c1,2090 nM (active)
11,CC1=C(C(=O)Nc2cc3cn[nH]c3cc2F)C(c2ccc(Cl)cc2F)N=C(c2ccnc(Cl)c2)N1 (stereo not given),16600 nM (active)
12,C=C1C(=CC=C2CCC[C@]3(C)[C@@H]([C@H](C)CCCC(C)(C)O)CC[C@@H]23)C[C@@H](O)C[C@@H]1O,3320 nM (active)
13,CN(C)CCN1C(=O)c2cccc3cc(N)cc(c23)C1=O,23500 nM (active)
14,CCc1c(O)cc(O)c(C(=O)c2ccc(OCCN3CCOCC3)c(OC)c2)c1CC(=O)N(CCOC)CCOC,469 nM (active)
15,C[C@H](NCc1ccc2c(c1)nc(NC(=O)c1ccc(-c3cn[nH]c3)s1)n2CCc1ccccc1)C(C)(C)C,833 nM (active)
16,CCC[C@H]1C[C@H](C(=O)N[C@@H]([C@@H]2O[C@@H](SC)[C@@H](O)[C@@H](O)[C@@H]2O)[C@H](C)Cl)N(C)C1,inactive
17,CC(C(C)N1CC(=O)NC(=O)C1)N1CC(=O)NC(=O)C1 (stereo not given),469 nM (active)
18,Cc1onc(-c2ccccc2)c1C(=O)N[C@@H]1C(=O)N2[C@@H](C(=O)O)C(C)(C)S[C@@H]12,inactive
19,C#CCC(Cc1cnc2nc(N)nc(N)c2n1)c1ccc(C(=O)N[C@@H](CCC(=O)O)C(=O)O)cc1 (stereo not given in full),inactive
20,COc1cc(OC)cc(-c2ccc3ncc4ccc(=O)n(-c5ccc(N6CCNCC6)c(C(F)(F)F)c5)c4c3c2)c1,1320 nM (active)

row,SMILES,Potency
1,Cc1ccc(O)c(C(CCN(C(C)C)C(C)C)c2ccccc2)c1 (stereo not given),inactive
2,CC(=O)[C@]1(O)Cc2c(O)c3c(c(O)c2[C@@H](O[C@H]2C[C@H](N)[C@@H](O)[C@H](C)O2)C1)C(=O)c1ccccc1C3=O,132 nM (active)
3,O=C1CSC(=O)N1C(CCc1ccncc1)COc1ccc(-c2cccc([N+](=O)[O-])c2)cc1 (stereo not given),2350 nM (active)
4,CC(=O)OCC(=O)[C@@]1(O)CC[C@H]2[C@@H]3CCC4=CC(=O)CC[C@]4(C)[C@@H]3C(=O)C[C@@]21C,inactive
5,CC(C)[C@H](CO)Nc1nc(Nc2cccc(Cl)c2)c2ncn(C(C)C)c2n1,18700 nM (active)
6,Cc1ccc(-n2[nH]c(C)c(N=Nc3cccc(-c4cccc(C(=O)O)c4)c3O)c2=O)cc1C,26400 nM (active)
7,c1cc(N[C@@H]2CCNC2)nc(-c2cnc3ccc(-c4cn[nH]c4)cn23)c1,13200 nM (active)
8,Cn1c(Nc2ccc(C(F)(F)F)cc2)nc2cc(Oc3ccnc(-c4ncc(C(F)(F)F)[nH]4)c3)ccc21,9350 nM (active)
9,Nc1cccc2c1C(=O)N(C1CCC(=O)NC1=O)C2=O (stereo not given),10500 nM (active)
10,CN1C(C(=O)Nc2ccccn2)=C(O)c2sc(Cl)cc2S1(=O)=O,2960 nM (active)
11,NC(=O)N1CCC(CC(=O)N2CCC([C@H]3c4ncc(Br)cc4CCc4cc(Cl)cc(Br)c43)CC2)CC1,9350 nM (active)
12,CCOc1cc2ncc(C#N)c(Nc3ccc(OCc4ccccn4)c(Cl)c3)c2cc1NC(=O)C=CCN(C)C,833 nM (active)
13,COC1=C2C[C@@H](C)C[C@H](OC)[C@@H](O)[C@@H](C)C=C(C)[C@H](OC(N)=O)[C@@H](OC)C=CC=C(C)C(=O)NC(=CC1=O)C2=O,37.2 nM (active)
14,CC[C@@]1([C@@H]2O[C@@H]([C@H]3O[C@@](O)(CO)[C@H](C)C[C@H]3C)C[C@H]2C)CC[C@H]([C@]2(C)CC[C@]3(C[C@H](O)[C@@H](C)[C@@H]([C@@H](C)[C@@H](OC)[C@H](C)C(=O)O)O3)O2)O1,102 nM (active)
15,CCN(CC)Cc1ccc2cc(COC(=O)Nc3ccc(C(=O)NO)cc3)ccc2c1,372 nM (active)
16,O=C1NC(=O)C(=Cc2ccc3nccc(-c4ccncc4)c3c2)S1,526 nM (active)
17,C[C@]12CC[C@@H]3c4ccc(O)cc4CC[C@H]3[C@H]1CC[C@H]2O,9350 nM (active)
18,COc1cc2ncnc(Nc3cccc(Br)c3)c2cc1OC,11.8 nM (active)
19,N#CC(=Cc1ccc(O)c(O)c1)C(=O)NCc1ccccc1,20900 nM (active)
20,O=[N+]([O-])c1cn2c(n1)OC[C@@H](OCc1ccc(OC(F)(F)F)cc1)C2,inactive
